Test results from PubChem BioAssay AID1893 (NMMLSC, 2009).
In all, about 5,900 compounds went through this assay and about 120 (2%) were called active. Only a sample is shown. A number with no mark means an inactive call. No stated cut-off is given here; in the data, active means percent response mostly above about 71% (no sharp cut-off); inactive means mostly below about 38%.

System: MEKK2 (MAP3K2) mutant PB1 domain binding MEK5, human
Experiment: mutant MEKK2 PB1-MEK5 binding signal retest – biochemical, single concentration, multiplex bead flow cytometry, confirmation (AID 1893);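 further: higher means compound restores mutant binding toward wildtype level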
Conditions: Alexa488-MEK5 binding to MEKK2 mutant, at 10 µM, stronger effect = higher value

Row | SMILES | percent response
1 | COc1cccc(Nc2ncccc2C(=O)O)c1 | -5%
2 | N=c1c2c(-c3ccccc3)c(-c3ccccc3)n(Cc3ccccc3)c2ncn1CCCO | 21%
3 | C#CCOCCOCCOCCNc1nc(N2CCN(C(=O)C([C@@H](C)CC)n3cc(C(N)COC(=O)C(F)(F)F)nn3)CC2)nc(N2CCN(C(=O)[C@H](CCCCN)n3cc(C(N)CC(C)C)nn3)CC2)n1 (stereo partly specified) | 52%
4 | FC(F)(F)c1nc(-c2ccccc2)ncc1-c1nnnn1-c1ccccc1 | -6%
5 | O=C(Cc1cccc2ccccc12)Nc1ccc2oc(-c3ccccc3)nc2c1 | 10%
6 | N/C(=N\OS(=O)(=O)c1cccc([N+](=O)[O-])c1)c1ccncc1 | 3%
7 | Cc1cccn2c(=O)c(/C=C3\SC(=S)N(CC(C)C)C3=O)c(NCCCOC(C)C)nc12 | -25%
8 | CCOC(=O)c1c(-c2ccccc2)csc1NC(=S)NC(=O)c1ccccc1 | 0%
9 | O=C(/C=C/Nc1ccccc1)c1cnc(-c2ccccc2)s1 | 7%
10 | CCOC(=O)c1cc2occc2n1CC(=O)N1CCN(C(=O)c2ccco2)CC1 | -10%
11 | CCCCCCCCCCOC(=O)Cn1c(COc2ccc(C)cc2)[n+](C)c2ccccc21 | 74% (active)
12 | Cc1ccccc1CCN(CC(=O)NC1CCCCC1)C(=O)c1csnn1 | -24%
13 | COc1ccc(SC[C@H](Cc2ccccc2)N2CCN(CCc3ccccc3)CCC2=O)cc1 | 16%
14 | CC(C)CC(=O)NC(=S)NCc1ccccc1 | -3%
15 | O=C(Nc1cccnc1)c1cc(Cl)ccc1Cl | 3%
16 | N=C1/C(=C/c2cccn2-c2cccc([N+](=O)[O-])c2)C(=O)N=C2SC=CN12 | -6%
17 | Cn1c(C(=O)NCCCN2CCCCC2)cc2sccc21 | 10%
18 | O=C(OCc1cc(Cl)ccc1OC(F)F)c1cccnc1 | -8%
19 | CCN(CC)CCOCCOc1ccc(Cl)c2ccccc12 | 22%
20 | Cc1cn(COC/C=C/c2ccccc2)c(=O)[nH]c1=O | 2%
21 | Cc1cc(Cl)ccc1OCc1nc(-c2ccncc2)no1 | -15%
22 | COc1ccc(S(=O)(=O)N2CN(CCc3ccc(OC)c(OC)c3)c3nc4ccccc4nc32)cc1 | -4%
23 | C=CCN1C=C2C(=O)C(C)(OC(=O)CCc3ccccc3)C(=O)C=C2C=C1c1ccc(C#N)cc1 (stereo unspecified) | -1%

Row | SMILES | percent response
24 | Cn1c2ccccc2c(=O)c2c(=O)n(Cc3ccco3)c(COc3ccccc3)nc21 | -6%
25 | CCOC(=O)/C(C#N)=C/c1ccc(OCC(=O)Nc2ccccc2)c(OC)c1 | 1%
26 | COC(=O)C1=NN(c2ccccc2)C2C(=O)N(c3ccccc3OC)C(=O)C12 (stereo unspecified) | -1%
27 | O=C(OCC1O[C@@H](OC(=O)c2cc(O)c(O)c(O)c2)[C@@H](OC(=O)c2cc(O)c(O)c(O)c2)[C@@H](OC(=O)c2cc(O)c(O)c(O)c2)[C@@H]1OC(=O)c1cc(O)c(O)c(O)c1)c1cc(O)c(O)c(O)c1 (stereo partly specified) | -34%
28 | CCOC(=O)c1sc2nc(C)nc(SCC(N)=O)c2c1C | 5%
29 | CCN(CC)CCCNC(=O)c1ccc2c(=O)n(Cc3ccc4c(c3)OCO4)c(=S)[nH]c2c1 | 7%
30 | CCOc1ccc(C(c2c(C)[nH][nH]c2=O)c2c(C)[nH][nH]c2=O)cc1OCC | -3%
31 | c1ccc(CN2CCC(N=C3NN=C(c4ccc5c(c4)OCCO5)CS3)CC2)cc1 | 52%
32 | CCc1nnc(NC(=O)c2sc3nc(C)cc(COC)c3c2N)s1 | 7%
33 | O=C(O)CC(Cc1ccccc1)C(=O)Nc1ccc([N+](=O)[O-])cc1 (stereo unspecified) | -3%
34 | CCCCCCCCCCOC(=O)Cn1c(COc2cccc(OC)c2)[n+](C)c2ccccc21 | 115% (active)
35 | O=c1c(/C=N/O)coc2ccc(Cl)cc12 | -2%
36 | COc1ccccc1NC(=S)N1CCN(c2ccc(F)cc2)CC1 | -8%
37 | Cc1cccc(OCCNC(=O)CSc2ccc(C(F)(F)F)cc2[N+](=O)[O-])c1 | 2%
38 | COc1ccc(C2CC(=O)Nc3cc(C)c(C)cc32)c(OC)c1OC (stereo unspecified) | 4%
39 | CC1(C)Cc2cccc(OCC(=O)N3CCN(c4ccc([N+](=O)[O-])cc4)CC3)c2O1 | 1%
40 | CN(CC(=O)Nc1cccc(F)c1)CC(=O)Nc1cccc([N+](=O)[O-])c1 | -3%
41 | O=C(c1ccco1)N1CCN(c2cccc(Cl)c2)CC1 | 0%
42 | COC(=O)c1cc(NC(=O)c2cc(C(C)(C)C)nn2Cc2cccc(C)c2)ccc1N1CCOCC1 | -5%
43 | CCN1CCN(c2ccc(S(=O)(=O)N3CCCCC3)cc2NC(=O)Cc2c(Cl)cccc2Cl)CC1 | 20%
44 | Cc1ccc(C(=O)N/C(=C/c2ccco2)C(=O)NCCc2c[nH]c3ccccc23)cc1C | -4%
45 | CCOC(=O)c1cc2c(nc1NC(=S)Nc1ccccc1)CC(C)(CC)OC2 (stereo unspecified) | -4%
46 | O=C(NCCCN1CCN(c2ccc(F)cc2)CC1)Nc1ccc([N+](=O)[O-])cc1 | 26%

Row | SMILES | percent response
47 | O=C(O)/C=C\C(=O)Nc1ccc(OCc2ccccc2)cc1 | -4%
48 | CC(C)(C)NC(=O)c1cccc(NC(=O)Cc2ccc(Br)cc2)c1 | 1%
49 | CCOC(=O)N1CCN(CC(=O)n2c(C)c(C)c3ccccc32)CC1 | -3%
50 | Cn1c(=NC(=O)CSCC(=O)N2CCCCC2)sc2ccccc21 | 8%
51 | Cc1ccc(N(CCC(=O)O)S(=O)(=O)c2cccc(C(F)(F)F)c2)cc1 | 1%
52 | CC(C)C(=O)N1c2ccccc2NC2=C(C(=O)CCC2)C1c1ccc(N(C)C)cc1 (stereo unspecified) | 10%
53 | COc1ccccc1CC(=O)Nc1ccc([N+](=O)[O-])cc1OC | 0%
54 | CCN(CC)CCOc1ccc2c(c1)C(=NNC(=O)c1ccccn1)c1cc(OCCN(CC)CC)ccc1-2 | 75% (active)
55 | COc1cc(C)nc(N2CCCC(C(=O)NCC(C)C)C2)n1 (stereo unspecified) | -2%
56 | C/C(=N\NC(=O)CNC(=O)C(c1ccccc1)c1ccccc1)c1ccc(C)cc1 | 7%
57 | COc1ccc(C(=O)C[n+]2ccc(C)cc2)cc1 | 6%
58 | Cc1cnc(NC(=O)Cn2cnc3c2c(=O)n(C)c(=O)n3C)s1 | -16%
59 | CC1CCN(C2=NC(=O)/C(=C/c3cn[nH]c3-c3ccccc3)S2)CC1 | -9%
60 | O=C(NCCC1=CCCCC1)c1ccc(Cl)c([N+](=O)[O-])c1 | 5%
61 | CCOc1ccc(S(=O)(=O)N(CC(=O)O)c2ccccc2)cc1 | 1%
62 | O=C(c1ccc(Br)o1)N(c1ccccn1)C1CCCCC1 | 3%
63 | C[N+](C)(C)CCNC(=O)c1c(O)c2c([nH]c1=O)CCCC2 | -3%
64 | CNC(=O)/C(=C\C=C\c1ccccc1)NC(=O)c1ccc([N+](=O)[O-])cc1 | 7%
65 | Cc1nn(-c2ccccc2)c(NC(=O)c2cccs2)c(-c2ccc(Cl)cc2)c1=O | -4%
66 | CN(C)CC(O)COc1ccc(C(C)(C)c2ccc(OCC(O)CN(C)C)cc2)cc1 (stereo unspecified) | 48%
67 | CCN(CC)C(=O)CC(c1ccc2c(c1)OCO2)c1c(OC)cc(OC)c2c(-c3ccccc3)cc(=O)oc12 (stereo unspecified) | -4%
68 | COc1cc(Br)c(-c2sc(Nc3ccccc3)n[n+]2-c2ccccc2)cc1OC | 14%
69 | COc1cccc(/C(C)=N/Nc2ncc(Cl)cc2Cl)c1 | -3%

Row | SMILES | percent response
70 | COc1ccc(C(=O)NCC(=O)N/N=C/c2ccc([N+](=O)[O-])o2)cc1OC | -10%
71 | COc1ccc(CNC(=O)C2CCN(S(C)(=O)=O)CC2)cc1 | 4%
72 | COC(=O)c1c(NC(=O)COC(=O)[C@@H](NS(=O)(=O)c2ccccc2)C(C)C)sc2c1CCC2 | -1%
73 | CN(C)CCCNC(=O)c1cc(C(=O)Cc2ccc(Cl)cc2)c[nH]1 | 3%
74 | COc1ccc(CC(=O)N2N=C(C)CC2(O)C(F)(F)F)cc1 (stereo unspecified) | -3%
75 | O=c1[nH]c(=S)[nH]c2[nH]c(=S)[nH]c12 | -2%
76 | Cc1ccc(CNC(=O)Cn2c(=O)c3sccc3n(Cc3cccc([N+](=O)[O-])c3)c2=O)cc1 | 2%
77 | Cc1ccc(C)c(CN2CCC(CNC(=O)Nc3ccc(C)c(F)c3)CC2)c1 | 20%
78 | CC(C)c1ccc(C(=O)NCCCc2ccccc2)cc1 | -5%
79 | O=C(CC1SCCNC1=O)Nc1ccc(Cl)c(Cl)c1 (stereo unspecified) | 4%
80 | CCOC(=O)c1c(NC(=O)c2ccc(S(=O)(=O)N(C)CC3CCCO3)cc2)sc2c1CC(C)(C)NC2(C)C (stereo unspecified) | 7%
81 | Cc1ccc(N2C(=O)CC(N3CCSCC3)C2=O)c(C)c1 (stereo unspecified) | 2%
82 | FC(F)(F)c1cccc(N/N=C/c2ccccc2)c1 | 28%
83 | CCCCNC(=O)N1CCCC(N(C)CCc2ccc(OC)c(OC)c2)C1 (stereo unspecified) | -2%
84 | CSCC[C@H](NC(=O)CCCn1nnc2ccccc2c1=O)C(=O)O | 1%
85 | CN(C)CCCN(C(=O)c1ccc(S(=O)(=O)N2CCCc3ccccc32)cc1)c1nc2ccc(F)cc2s1 | 53%
86 | Cc1c(S(=O)(=O)NCc2ccccc2)c(=O)n(C)c(=O)n1C | 2%
87 | C[C@H]1CCC(=O)N([C@H](CSc2ccccc2)Cc2ccccc2)CC1 | 8%
88 | COc1cccc(CNCCc2c[nH]c3ccccc23)c1OCc1ccccc1F | 9%
89 | CC(C)CC(=O)N1CCN(Cc2ccccc2Br)CC1 | 3%
90 | COc1ccccc1N=C(C)C1=C(O)COC1=O | 7%
91 | COCCN1C=C2C(=O)C(C)(OC(=O)C3CCCC3)C(=O)C=C2C=C1c1ccsc1 (stereo unspecified) | -2%
92 | c1ccc(Nc2nc(N3CCOCC3)c3ccccc3n2)cc1 | 21%

Row | SMILES | percent response
93 | Cc1ccc2c(C)c(C(=O)N3CCN(c4ccncc4)CC3)oc2c1C | 31%
94 | COc1cccc(NC(=S)NCCCN2CCOCC2)c1 | 6%
95 | CC(C)(C)NC(=O)Cn1cnc([N+](=O)[O-])n1 | -7%
96 | C=CCn1c(P(C)(=O)O)nc2ccccc21 | -4%
97 | O=C(CN1CCN(C(=O)c2ccco2)CC1)Nc1ccc(Cl)c(C(F)(F)F)c1 | 7%
98 | COc1ccc(CCNC(=O)CSc2nnc3ccc(-c4ccncc4)nn23)cc1 | 6%
99 | CCCCN1C(=O)/C(=C(/C#N)C(N)=O)c2ccccc21 | -2%
100 | CCN1CCN(CCNC(=O)c2ccc(/C=C3/Sc4ccccc4N(Cc4cccc(C)c4)C3=O)cc2)CC1 | 79% (active)
101 | Cc1cccc(/C=N/NC(=O)CNc2cccc3ccccc23)n1 | 5%
102 | CN1CCN(/N=C/c2ccc(C#N)cc2)CC1 | -4%
103 | Cc1nn(-c2ccccc2)c(C)c1NC(=O)CCl | -2%
104 | Cc1noc(C)c1S(=O)(=O)N(C)Cc1ccccc1 | 5%
105 | CCCn1c(=N)n(CC(=O)c2ccc(Cl)c(Cl)c2)c2ccccc21 | 33%
106 | CCOC(=O)c1c(Cc2ccc(Cl)cc2)c[nH]c1C | 0%
107 | O=C(NCCCN1CCCCCC1)c1ccc(N2CCCC2=O)cc1 | 38%
108 | Cc1ccc(NC(=S)N(CCCN2CCCC2)Cc2cccn2Cc2ccc(Cl)cc2)cc1 | 13%
109 | COc1cc(-c2nnc(Cn3cc(C(F)(F)F)ccc3=O)o2)cc(OC)c1OC | 1%
110 | COc1ccc(CCn2c(NN=C3CCCC3)nc3c2c(=O)[nH]c(=O)n3C)cc1 | 3%
111 | O=C(COC(=O)CNC(=O)c1ccco1)Nc1ccc(F)cc1 | 1%
